Among all 230,000 compounds or so, fewer than 10 were called active. Roughly 3% stayed inconclusive and do not appear here. Calls follow the shape of the dose curve; as a rule, active = well fitted curve in the direction sought with a large enough effect; inconclusive = small, poorly fitted or top-dose-only effect, or effect the other way, or another doubt; inactive = no such curve, though single readings can be large or run the other way. Only a sample is shown.
Each molecule was assayed against Runt-related transcription factor 1 (Homo sapiens) + Core-binding factor subunit beta (Homo sapiens) (UniProt Q01196+Q13951) (assay: qHTS Assay for Compounds Blocking the Interaction Between CBF-beta and RUNX1 for the Treatment of Acute Myeloid Leukemia). Details: AlphaScreen CBFb-His/RUNX1-biotin binding, biochemical; series mostly up to 59.8 µM.
Chain of Runt-related transcription factor 1 (Homo sapiens) + Core-binding factor subunit beta (Homo sapiens) (Q01196 whole entry, looked up): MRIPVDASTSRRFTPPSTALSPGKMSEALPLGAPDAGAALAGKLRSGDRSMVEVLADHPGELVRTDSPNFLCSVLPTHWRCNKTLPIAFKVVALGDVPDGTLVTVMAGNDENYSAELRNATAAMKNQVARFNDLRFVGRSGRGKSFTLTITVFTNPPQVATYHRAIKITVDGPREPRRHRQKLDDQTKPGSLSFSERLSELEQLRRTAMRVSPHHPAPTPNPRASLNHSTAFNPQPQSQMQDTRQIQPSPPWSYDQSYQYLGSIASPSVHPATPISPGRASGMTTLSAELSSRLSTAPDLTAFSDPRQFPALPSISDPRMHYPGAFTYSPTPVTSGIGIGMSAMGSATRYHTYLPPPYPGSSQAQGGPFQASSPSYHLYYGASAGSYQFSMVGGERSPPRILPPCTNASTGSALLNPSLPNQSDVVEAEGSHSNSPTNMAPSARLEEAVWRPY
Chain of Runt-related transcription factor 1 (Homo sapiens) + Core-binding factor subunit beta (Homo sapiens) (Q13951 whole entry, looked up): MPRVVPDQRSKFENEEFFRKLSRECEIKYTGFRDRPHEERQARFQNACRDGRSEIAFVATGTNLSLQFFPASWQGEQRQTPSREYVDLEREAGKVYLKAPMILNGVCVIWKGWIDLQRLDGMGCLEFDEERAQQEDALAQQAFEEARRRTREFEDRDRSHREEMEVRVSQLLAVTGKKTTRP
From the text: NIH Chemical Genomics Center [NCGC]
NIH Molecular Libraries Probe Production centers Network [MLPCN]
Assay Submitter (PI): Paul Liu
Core Binding Factor (CBF) abnormalities are associated with 20-25% of all acute myeloid leukemias (AML), of which 5-10% are further sub classified as acute myelomonocytic leukemia with eosinophilia, also known as M4Eo in the FAB classification scheme. This subtype of leukemia is usually associated with chromosome 16 inversion (p13:q22). Chromosome 16 inversion results in formation of the fusion oncogene CBFB-MYH11, which encodes the fusion protein CBF-beta-SMMHC.
It has been hypothesized that the interference of CBF-beta and RUNX1 binding could have therapeutic implications for patients with CBF mediated leukemias. We developed a CBF-beta and RUNX1 binding assay in AlphaScreenTM format and optimized it for high throughput screening to search for inhibitors. The goal of this project is to screen MLPCN's compound collection (MLSMR) for identifying the inhibitors of the interaction between CBF-beta and RUNX1 proteins as research probes. If these probes work well in the animal models, the ultimate goal of this project is to development a new drug treatment for this disease.
This assay can not be used to assess how apparent inhibitors interfere with protein binding, and whether inhibitors specifically bind to either protein. Disruption of this protein-protein interaction, through any mechanism, is the intended target activity.
NCGC Assay Protocol Summary:
Step, Parameter, Description
(1) Reagent, 3 uL CBFb-His/RUNX1-biotin mix incubated together for 20 minutes at room temperature (30 nM each)
(2) Compound or control, 23 nL compound stock solution
(3) Incubation, 15 minutes at Room temperature
(4) Reagent, 1 uL 50 ng each of beads (Nickel beads and streptavidin beads)
(5) Incubation, 90 minutes at Room temperature
(6) Detection, Excitation=365 nm Emission=440 nm, Envision reader in AlphaScreenTM mode
Keywords: MLSMR, MLPCN, NIH Roadmap, qHTS, NCGC, Core binding factor, CBF, CBF-beta, Acute myeloid leukemia
Also: % of control where 0% means no effect.

activity, negative = inhibition, inactive:
O=C(c1ccccc1)c1cc(-c2ccccn2)c(N2CCOCC2)s1
CC1CN(c2nc(Nc3ccccc3)nc(N)c2[N+](=O)[O-])CC(C)O1 (stereo not drawn)
OCCC#Cc1ccc(CN2CCN(Cc3ccsc3)C(CCO)C2)cc1 (stereo not drawn)
O=C(O)c1ccc(/C=C2/SC(=S)N(c3cccc(C(F)(F)F)c3)C2=O)cc1
COc1ccc2nc(NC(=O)NC3CCCCC3)sc2c1
COc1ccc(Br)cc1C1C2C=CCC(C)C2C(=O)N1Cc1ccccc1 (stereo not drawn)
COc1cc(C(=O)NCc2nnc(SCC(=O)Nc3nc4ccc(C)cc4s3)o2)cc(OC)c1OC
COCc1cc(=O)[nH]c(-c2ccc(C(F)(F)F)cc2)n1
COc1ccc(N2C(=O)/C(=C\c3ccco3)N=C2SCC(N)=O)cc1Cl
COc1ccc(Cl)cc1NC(=O)NC(C)C(C)(C)C (stereo not drawn)
CC(C)=CCC[C@]1(C)[C@@H](CC=C(C)C)C[C@@]2(CC=C(C)C)C(=O)[C@]1(C(=O)C(C)C)C(=O)C(CC=C(C)C)=C2O
COc1ccc(/C=C/C(=O)Nc2ccc(C)cc2)cc1S(=O)(=O)N1CCOCC1
Cc1ccc(CNC(=O)C2(C(F)(F)F)C/C(=C\CCO)CCCO2)o1 (stereo not drawn)
C[C@H]1CCC[C@@]2(C)CCCC[C@]12O
Oc1ccc(-c2c(-c3ccccc3)nn3c(C(F)(F)F)cc(C(F)(F)F)nc23)cc1
COc1ccc2oc(-c3cccc(NC(=O)CSc4ccc(Cl)cc4)c3)nc2c1
CC[C@H](C)[C@@H](NC(=O)O[C@@H]1C(=O)c2cc(OC)ccc2O[C@H]1c1cccc(OC)c1)C(=O)OC
COc1ccc(C2/C=C\CN(C(=O)c3ccc(C)cc3)C(Cc3ccccc3)C(=O)N2Cc2ccc(F)cc2)cc1 (stereo not drawn)
H-EHIPA-OH
COC(=O)C(CC(C)C)NS(=O)(=O)c1cc(Br)ccc1Br (stereo not drawn)
Cc1ccc(C(=O)N/N=C\c2cc(Br)c(Br)o2)cn1
COc1ccc(C2/C=C\CN(CC(C)C)CC(=O)N2Cc2ccc(F)cc2)cc1 (stereo not drawn)
COc1ccc(C(=O)CSc2nnc(NC(=O)C3CC(=O)N(c4cccc(OC)c4)C3)s2)cc1 (stereo not drawn)
COc1ccc(/C=N/NC(=O)Cn2cc(C(F)(F)F)ccc2=O)cc1
COC(=O)c1c(NC(=O)CN(c2ccc(C)c(C)c2)S(C)(=O)=O)sc2c1CCCC2
COc1ccc(C(CCN2CCOCC2)c2c(OC)cc(OC)c3c2OC(=O)CC3c2ccc(OC)cc2)cc1 (stereo not drawn)
COC(=O)c1nc2n(n1)C(c1ccc([N+](=O)[O-])cc1)C(C(=O)Nc1ccc(Cl)cc1)=C(C)N2 (stereo not drawn)
O=C(COC(=O)c1ccc(S(=O)(=O)Nc2ccccc2)cc1)NCC1CCCO1 (stereo not drawn)
C=C1CCN(Cc2ccc(OC)cc2)S(=O)(=O)c2ccccc21
CC(C)C(NS(=O)(=O)c1ccc(-c2ccc(Br)cc2)cc1)C(=O)O (stereo not drawn)
CCCC(O)(CCC)C(=O)NN(C(=O)CCl)c1cccc(C)c1
COc1ccc(C(=O)Nc2ccc(-n3nncc3C(C)(C)C)cc2)cc1
C=CCOC(=O)C(=C)C
NCCCCC(N)C(=O)O (stereo not drawn)
O=C(Cn1c(COc2ccccc2)nc2ccccc21)Nc1cc(Cl)c(Cl)cc1Cl
C/C(=N\NC(=O)CNC(=O)C(c1ccccc1)c1ccccc1)c1ccc(C)cc1
COc1ccc(C(=O)NC2CCN(C(=S)NCCc3ccccc3)CC2)cc1
O=C(Nc1cc(C(F)(F)F)ccc1Cl)c1cc2nc3c(c(C(F)(F)F)n2n1)CCCC3
Cc1cc(OCCCCOc2ccc(C#N)cc2)ccc1[N+](=O)[O-]
Cc1cc2c(cc1C)N(Cc1ccccc1)C1=NCCCN12
CCCc1cc(=O)[nH]c(SCC(=O)N2CCN(S(=O)(=O)c3ccc(C)cc3C)CC2)n1
CCOC(=O)c1nn(-c2cccc(C)c2)cc1C(=O)c1ccccc1
COc1ccc(-c2nc3c(c4c2C[C@H](c2ccccc2)OC4)CN(C(=O)c2ccco2)CC3)c(C)c1 5.84% [at 13.1 µM]
COc1ccc(-c2ccc(OC(=O)NC3CCS(=O)(=O)C3)cc2)cc1 (stereo not drawn)
COc1ccccc1/C=C/CN1CCC(CO)(Cc2ccccc2)CC1
CC(=O)c1c(O)cc2n(c1=O)-c1ccc(Cl)cc1C2(C)C
C/C(=C\c1ccccc1)C1NC(=O)c2c(sc3c2CCCC3)N1 (stereo not drawn)
Cc1ccc(-n2cc(CN(C)Cc3nccn3C)c(-c3cccc(C)c3)n2)cc1
CC(/C=C/c1ccco1)=N/NC(=O)C1COc2ccccc2O1 (stereo not drawn)
CCOc1cccc2c1OC1(CCCCC1)N1N=C(c3cccnc3)CC21 (stereo not drawn)
OCCNCCOc1ccc(Cl)c(Cl)c1
Cc1c(CCO)c(=O)[nH]n1C(=O)c1c(F)cccc1F
O=C1C[C@@H](c2ccc3ccccc3c2)N1S(=O)(=O)c1ccccc1[N+](=O)[O-]
CCOC(=O)Cn1c(=O)sc2cccc(Cl)c21
O=C(CC1C(=O)NCCN1Cc1ccc(-c2ccccc2)cc1)NCC1CCOCC1 (stereo not drawn)
CCO[C@H]1OC(C(=O)Nc2ccccc2)=C[C@@H](C2CC2)[C@@H]1CCCO
Cc1ccc2nc(-c3cccnc3)c(NC3CCCC3)n2c1
CCCCC/C=C\C/C=C\C/C=C\CCCCCCC(N)=O
Cc1ccc(C2=NN(C(=O)COc3ncnc4ccccc34)C(c3ccco3)C2)cc1 (stereo not drawn)
O=C(Cc1ccc(S(=O)(=O)N2CCCC2)s1)NC1CCCCCC1
O=C(Nc1ccc(-c2csc(Nc3cccc(C(F)(F)F)c3)n2)cc1)c1cccc(C(F)(F)F)c1
CC[C@H](C)[C@H](NC(=O)[C@H](Cc1ccc(O)cc1)NC(=O)[C@@H](NC(=O)[C@H](CCCN=C(N)N)NC(=O)[C@@H](N)CC(=O)O)C(C)C)C(=O)N[C@@H](Cc1cnc[nH]1)C(=O)N1CCC[C@H]1C(=O)N[C@@H](Cc1ccccc1)C(=O)O
COc1ccc(CCn2c(NN=C3CCCC3)nc3c2c(=O)[nH]c(=O)n3C)cc1
